Drawing on PubChem BioAssay (NCI), this text covers growth for nine compounds.

Compounds without any hit were thinned out: in the full panel of roughly 83,000, 20% have a hit.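 Step 1: grow cells in 96-well plates. Step 2: add test compound at a single concentration. Step 3: incubate 48 h. Step 4: record percent growth.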 A number with no mark means an inactive call. Calls of active or inactive are those of the source. The calls were made as follows: active = growth percent below 10; inactive = the rest.

Test systems include HCT-15 colon; HT29 colon; SNB-75 CNS; SNB-19 CNS; U251 CNS; PC-3 prostate; SK-MEL-5 melanoma; UACC-62 melanoma; LOX IMVI melanoma; SK-MEL-28 melanoma; SK-MEL-2 melanoma; SN12C renal; UO-31 renal; TK-10 renal; ACHN renal; A498 renal; CCRF-CEM leukemia; MOLT-4 leukemia; CAKI-1 renal.
What all share (assay): NCI-60 one-dose screen, 48 h (100 = growth as untreated, 0 = no growth, -100 = all killed)
Holding throughout (conditions): 10 µM unless noted

For the compound `Cc1ccc(Oc2nc3ccccc3cc2-c2nnc(Cn3c(COc4ccccc4)nc4ccccc43)o2)cc1`, the growth with HCT-15 colon was 17.5%; in the test on HT29 colon, 4.53% (active); in the test with SNB-75 CNS it was 54.9%; with SNB-19 CNS, 52.4%; in the test with U251 CNS, 43%; in the test with PC-3 prostate, 46.2%. The growth in the test on SK-MEL-5 melanoma was 80.5%; in the test with UACC-62 melanoma it was 50.8%; with LOX IMVI melanoma it was 19.6%; with SK-MEL-28 melanoma, 90.9%; in the test on SK-MEL-2 melanoma, 89.8%; with SN12C renal, 29.4%. Further, the growth in the test on UO-31 renal is 8.45% (active); in the test with TK-10 renal, 77.1%; with ACHN renal, 49.9%; with A498 renal, 54.1%; in the test on CCRF-CEM leukemia, 0.728% (active); with MOLT-4 leukemia it was -13.8% (active).

On to `COc1cccc(-c2nc3sccn3c2-c2ccnc(NCCCNS(=O)(=O)c3ccc(F)cc3)n2)c1`, for which the growth with HCT-15 colon is 18.1%; in the test with HT29 colon it was 26.7%; in the test with SNB-75 CNS, 66.8%; with SNB-19 CNS, 78.4%; with U251 CNS, 49.6%; in the test on PC-3 prostate, 47.7%. Moreover, the growth is 7.26% (active) in the test with SK-MEL-5 melanoma; 6.83% (active) in the test on UACC-62 melanoma; 14.4% in the test on LOX IMVI melanoma; 38.1% with SK-MEL-28 melanoma; 40.8% with SK-MEL-2 melanoma; 36.8% in the test on SN12C renal. In addition, the growth with UO-31 renal is 12.5%; in the test on TK-10 renal, 66.2%; in the test on ACHN renal, 21.8%; in the test with CAKI-1 renal it was 30.9%; with CCRF-CEM leukemia it was 24.6%; with MOLT-4 leukemia, 23.2%.

Consider `COc1cc(OC)c(C(=O)/C=C/c2ccc(C(F)(F)F)cc2)c(OC)c1`, for which the growth with HCT-15 colon is 29.4%; in the test with HT29 colon, 26.9%; in the test on SNB-75 CNS, 30%; with SNB-19 CNS, 57.5%; in the test with U251 CNS, 46.2%; in the test with PC-3 prostate it was 54.5%. Moreover, the growth is 62.2% with SK-MEL-5 melanoma; 48.2% with UACC-62 melanoma; 32.4% in the test on LOX IMVI melanoma; 67.4% with SK-MEL-28 melanoma; 45.4% in the test with SK-MEL-2 melanoma; 41.2% in the test with SN12C renal. Besides, the growth in the test on UO-31 renal was 56.4%; with TK-10 renal, 84.6%; in the test on ACHN renal it was 60%; in the test with CAKI-1 renal it was 79.3%; in the test with CCRF-CEM leukemia, 25.9%; with MOLT-4 leukemia it was 24%.

As for `COc1ccc(-c2nc3sccn3c2-c2ccnc(NCCCNS(=O)(=O)c3ccc4ccccc4c3)n2)cc1`, the growth was 44.9% in the test on HCT-15 colon; 44.1% in the test on HT29 colon; 85.5% in the test on SNB-75 CNS; 86.1% in the test with SNB-19 CNS; 67.3% in the test with U251 CNS; 66.8% with PC-3 prostate. Also, the growth in the test with SK-MEL-5 melanoma was 42.3%; with UACC-62 melanoma it was 54.5%; with LOX IMVI melanoma, 53.9%; in the test on SK-MEL-28 melanoma, 80%; in the test with SK-MEL-2 melanoma it was 84.6%; with SN12C renal it was 79.5%. Also, the growth in the test on UO-31 renal was 60.7%; with TK-10 renal, 89.8%; with ACHN renal it was 60%; in the test on CAKI-1 renal it was 77.5%; in the test with CCRF-CEM leukemia it was 53.8%; in the test on MOLT-4 leukemia, 47.5%.

Turning to `O=C1c2ccccc2C(=O)c2c(N=Nc3sc(=O)[nH]c3S)cccc21`, the growth in the test on HCT-15 colon was 94%; in the test with HT29 colon, 82.9%; in the test with SNB-75 CNS it was 112%; in the test with SNB-19 CNS it was 93.4%; in the test with U251 CNS, 91.6%; with PC-3 prostate it was 89.9%. The growth in the test with SK-MEL-5 melanoma was 93.4%; in the test on UACC-62 melanoma, 88.8%; with LOX IMVI melanoma, 84.9%; in the test on SK-MEL-28 melanoma, 110%; in the test with SK-MEL-2 melanoma it was 95.2%; in the test on SN12C renal, 100%. Besides, the growth with UO-31 renal is 88.7%; with TK-10 renal, 138%; with ACHN renal, 102%; with CAKI-1 renal it was 96.3%; in the test with CCRF-CEM leukemia, 94.8%; in the test on MOLT-4 leukemia, 101%.

`COc1c(NC[C@H]2OC(O)[C@H](O)[C@@H](O)[C@@H]2O)c(=O)c1=O` (stereo partly specified): the growth in the test with HCT-15 colon is 107%; with HT29 colon, 118%; in the test with SNB-75 CNS, 70.9%; in the test on SNB-19 CNS, 109%; in the test on U251 CNS, 95.4%; with PC-3 prostate it was 92.7%. In addition, the growth is 100% in the test on SK-MEL-5 melanoma; 96.6% in the test with UACC-62 melanoma; 95.5% in the test on LOX IMVI melanoma; 107% in the test with SK-MEL-28 melanoma; 121% with SK-MEL-2 melanoma; 101% in the test with SN12C renal. The growth in the test on UO-31 renal was 86.7%; in the test on TK-10 renal, 97%; in the test with ACHN renal, 105%; in the test on A498 renal, 73%; in the test on CCRF-CEM leukemia, 81.2%; in the test on MOLT-4 leukemia, 102%.

Take `COc1ccc(-c2nc3sccn3c2-c2ccnc(NCCNS(=O)(=O)c3ccc(C(F)(F)F)cc3)n2)cc1`: the growth in the test with HCT-15 colon is 9.19% (active); with HT29 colon, 14.5%; in the test with SNB-75 CNS, 29.5%; in the test with SNB-19 CNS, 34.2%; in the test with U251 CNS, 15.4%; in the test on PC-3 prostate, 9.86% (active). Moreover, the growth with SK-MEL-5 melanoma was -94.1% (active); in the test on UACC-62 melanoma, 0.0074% (active); in the test with LOX IMVI melanoma it was 2.4% (active); with SK-MEL-28 melanoma, 13.9%; in the test with SK-MEL-2 melanoma, -27.8% (active); in the test on SN12C renal, 17.3%. The growth in the test with UO-31 renal is 19%; in the test with TK-10 renal, 30.2%; in the test with ACHN renal, 3.82% (active); in the test on CAKI-1 renal, 17%; in the test with MOLT-4 leukemia, 0.208% (active).

Consider `COc1ccc(NC(=O)c2cc3ccccc3nc2Nc2cc(OC)c(OC)c(OC)c2)cc1`, for which the growth with HCT-15 colon was 36.3%; in the test with HT29 colon, 64.3%; in the test on SNB-75 CNS, 69.4%; in the test on SNB-19 CNS it was 78.9%; in the test with U251 CNS, 54.2%; with PC-3 prostate, 57.6%. For the same compound, the growth was 44.3% with SK-MEL-5 melanoma; 64.4% with UACC-62 melanoma; 52.8% in the test with LOX IMVI melanoma; 73.2% in the test with SK-MEL-28 melanoma; 89.2% in the test with SK-MEL-2 melanoma; 69.7% with SN12C renal. In addition, the growth with UO-31 renal is 59.7%; with TK-10 renal it was 90.7%; in the test on ACHN renal, 53%; with CAKI-1 renal, 70.2%; with CCRF-CEM leukemia, 43.6%; in the test on MOLT-4 leukemia, 49.2%.

In the case of `Cc1ccc(C2=NN(c3ccc(S(=O)(=O)NC(=O)NCc4ccccc4)cc3)C(c3ccc(N(C)C)cc3)C2)c(C)c1` (stereo unspecified), the growth in the test on HCT-15 colon was 32.6%; in the test with HT29 colon, 43%; with SNB-75 CNS, 65.1%; in the test on SNB-19 CNS it was 54.8%; in the test on U251 CNS it was 22.6%; in the test with PC-3 prostate, 32.7%. Moreover, the growth with SK-MEL-5 melanoma was 12.2%; in the test with UACC-62 melanoma it was 54.7%; in the test with LOX IMVI melanoma it was 36.3%; with SK-MEL-28 melanoma it was 26.6%; with SK-MEL-2 melanoma, 40.9%; in the test on SN12C renal, 46.5%. The growth with UO-31 renal is 38.3%; in the test with TK-10 renal it was 66.5%; in the test on ACHN renal it was 44.7%; with CAKI-1 renal, 47.7%; in the test with CCRF-CEM leukemia, 42%; in the test with MOLT-4 leukemia, 23.1%.
